Source: PubChem BioAssay (EPA / NIEHS)
The source made the active and inactive calls. Rule for the calls: active = hit-call score of the fitted dose curve at least 0.9, where 1 is the maximum; inactive = score below 0.9.

tested on: not listed separately; assay: ATG_BRE_CIS: Attagene CIS-FACTORIAL HepG2 Assay for human Bone Morphogenetic Protein (BMP) Response Element (BRE) (AID 2282933); settings: HepG2 BMP response element reporter, Attagene transcription factor profiling; actives raise or lower the signal
Method in brief: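 Endogenous transcription factor activity at a BMP response element was monitored in transfected HepG2 cells 24 h after dosing. Fluorescent RT-PCR products were resolved by capillary electrophoresis, and activity was fitted in both directions versus DMSO.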

| Compound | outcome | AC50 |
| --- | --- | --- |
| CC(c1cc(C(C)(C)C)cc(C(C)(C)C)c1O)c1cc(C(C)(C)C)cc(C(C)(C)C)c1O | inactive | – |
| CC(Cl)COP(=O)(OCC(C)Cl)OCC(C)Cl (configuration not stated) | inactive | – |
| C[Si]1(C)O[Si](C)(C)O[Si](C)(C)O[Si](C)(C)O[Si](C)(C)O1 | inactive | – |
| O=C(C=Cc1ccccc1)OCCc1ccccc1 | inactive | – |
| CC(C)c1ccc(O)c(C(C)C)c1 | inactive | – |
| CC(=O)OCCc1ccccc1 | inactive | – |
| C=C(C)OC(C)=O | inactive | – |
| CCC1COC(=O)O1 (configuration not stated) | inactive | – |
| CCCCCCCCCC(C)=O | inactive | – |
| Cc1c[nH]c(=O)[nH]c1=O | inactive | – |
| C=CC(=O)O[C@H]1C[C@@H]2CC[C@@]1(C)C2(C)C | inactive | – |
| C=CC(=O)OCCCCCCCCCC | inactive | – |
| CCCC(CC)c1ccccc1 (configuration not stated) | inactive | – |
| O=C1CCCN1C1CCCCC1 | inactive | – |
| COC(=O)c1ccc(C(=O)OC)c(C(=O)OC)c1 | inactive | – |
| O=S(=O)(O)c1ccc(Nc2nc(Nc3ccc(C=Cc4ccc(Nc5nc(Nc6ccc(S(=O)(=O)O)cc6)nc(N(CCO)CCO)n5)cc4S(=O)(=O)O)c(S(=O)(=O)O)c3)nc(N(CCO)CCO)n2)cc1 | inactive | – |
| CC(C)(CO)COC(=O)C(C)(C)CO | inactive | – |
| Clc1cc(Cl)c(Cl)c(Cl)c1Cl | inactive | – |
| O=C(O)C1CCC(C(=O)O)CC1 (configuration not stated) | inactive | – |
| CC1=CP(=O)(c2ccccc2)CC1 (configuration not stated) | inactive | – |
| Cc1cc(=O)[nH]c(=O)[nH]1 | inactive | – |
| CC(C)(C)C1CCC(=O)CC1 | inactive | – |
| CCCCNS(=O)(=O)c1ccc(C)cc1 | inactive | – |
| CCOC(=O)c1ccccc1C | inactive | – |
| c1ccc2sc(SSN3CCOCC3)nc2c1 | inactive | – |
| CC(C)CCOCc1ccccc1 | inactive | – |
| COc1ccc(-c2coc3cc(O)cc(O)c3c2=O)cc1 | – | 67.2 µM (active) |
| Nc1ccc(C(=O)O)cc1 | inactive | – |
| CCCCC(CC)COS(=O)(=O)O (configuration not stated) | inactive | – |
| CC(C)[N+](C)(CCOC(=O)C1c2ccccc2Oc2ccccc21)C(C)C | inactive | – |

target: Retinoic acid receptor alpha (Homo sapiens) (UniProt P10276); assay: ATG_DR5_RAR_CIS: Attagene CIS-FACTORIAL HepG2 Assay for human Retinoic Acid Receptor Alpha (RARE), DR5 submotif (AID 2282934); settings: HepG2 Attagene cis-factorial RARE DR5 reporter, mRNA; actives raise or lower the signal;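 for AC50: reporter responds to endogenous RAR alpha beta and gamma in HepG2 not RARA alone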
Method in brief: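 Transient MRTU transfection of HepG2; 24 h compound treatment; TriZol RNA, oligo(dT) RT, PCR, FAM labelling, capillary electrophoresis. Bidirectional fit vs DMSO. Endogenous TF activity at DR5 RARE.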

Retinoic acid receptor alpha (Homo sapiens), sequence (P10276 whole entry, looked up): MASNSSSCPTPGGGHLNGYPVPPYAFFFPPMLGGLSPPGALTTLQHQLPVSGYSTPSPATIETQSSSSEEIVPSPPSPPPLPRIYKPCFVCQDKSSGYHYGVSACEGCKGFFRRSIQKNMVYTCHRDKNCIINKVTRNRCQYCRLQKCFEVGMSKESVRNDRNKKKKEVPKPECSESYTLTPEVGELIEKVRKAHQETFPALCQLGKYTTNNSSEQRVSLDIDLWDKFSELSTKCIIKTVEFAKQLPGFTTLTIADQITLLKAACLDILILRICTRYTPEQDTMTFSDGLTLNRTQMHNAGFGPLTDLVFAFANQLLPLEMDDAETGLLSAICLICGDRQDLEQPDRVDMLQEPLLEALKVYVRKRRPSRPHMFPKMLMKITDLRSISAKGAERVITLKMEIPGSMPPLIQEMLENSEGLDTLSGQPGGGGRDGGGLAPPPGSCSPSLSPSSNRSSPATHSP

| Compound | outcome | AC50 |
| --- | --- | --- |
| CC(c1cc(C(C)(C)C)cc(C(C)(C)C)c1O)c1cc(C(C)(C)C)cc(C(C)(C)C)c1O | inactive | – |
| C=CCCCCCCCCOC(C)=O | inactive | – |
| CC(Cl)COP(=O)(OCC(C)Cl)OCC(C)Cl (configuration not stated) | inactive | – |
| C[Si]1(C)O[Si](C)(C)O[Si](C)(C)O[Si](C)(C)O[Si](C)(C)O1 | inactive | – |
| O=C(C=Cc1ccccc1)OCCc1ccccc1 | inactive | – |
| CC(C)c1ccc(O)c(C(C)C)c1 | inactive | – |
| CC(=O)OCCc1ccccc1 | inactive | – |
| C=C(C)OC(C)=O | inactive | – |
| CCC1COC(=O)O1 (configuration not stated) | inactive | – |
| CCCCCCCCCC(C)=O | inactive | – |
| Cc1c[nH]c(=O)[nH]c1=O | inactive | – |
| O=C(O)CC(C(=O)O)S(=O)(=O)O (configuration not stated) | inactive | – |
| C=CC(=O)O[C@H]1C[C@@H]2CC[C@@]1(C)C2(C)C | – | 177 µM (active) |
| C=CC(=O)OCCCCCCCCCC | – | 46 µM (active) |
| CC(=O)CC(=O)Nc1ccccc1C | inactive | – |
| CCCC(CC)c1ccccc1 (configuration not stated) | inactive | – |
| COc1cc(O)c(C(=O)c2ccccc2)cc1S(=O)(=O)O | inactive | – |
| O=C1CCCN1C1CCCCC1 | inactive | – |
| CC1CCC(C(C)(C)S)C(=O)C1 (configuration not stated) | inactive | – |

| Compound | outcome | AC50 |
| --- | --- | --- |
| COC(=O)c1ccc(C(=O)OC)c(C(=O)OC)c1 | inactive | – |
| CCC(C)c1ccccc1 (configuration not stated) | inactive | – |
| O=S(=O)(O)c1ccc(Nc2nc(Nc3ccc(C=Cc4ccc(Nc5nc(Nc6ccc(S(=O)(=O)O)cc6)nc(N(CCO)CCO)n5)cc4S(=O)(=O)O)c(S(=O)(=O)O)c3)nc(N(CCO)CCO)n2)cc1 | inactive | – |
| CC(C)(CO)COC(=O)C(C)(C)CO | inactive | – |
| Clc1cc(Cl)c(Cl)c(Cl)c1Cl | inactive | – |
| O=C(O)C1CCC(C(=O)O)CC1 (configuration not stated) | inactive | – |
| CC1=CP(=O)(c2ccccc2)CC1 (configuration not stated) | inactive | – |
| Cc1cc(=O)[nH]c(=O)[nH]1 | inactive | – |
| CC(C)(C)C1CCC(=O)CC1 | inactive | – |
| CCCCNS(=O)(=O)c1ccc(C)cc1 | inactive | – |
| CCOC(=O)c1ccccc1C | inactive | – |
| c1ccc2sc(SSN3CCOCC3)nc2c1 | – | 170 µM (active) |
| CC(C)CCOCc1ccccc1 | inactive | – |
| COc1ccc(-c2coc3cc(O)cc(O)c3c2=O)cc1 | inactive | – |
| O=C(O)/C=C/c1ccccc1 | inactive | – |
| Nc1ccc(C(=O)O)cc1 | inactive | – |
| CCCCC(CC)COS(=O)(=O)O (configuration not stated) | inactive | – |
| CC(C)[N+](C)(CCOC(=O)C1c2ccccc2Oc2ccccc21)C(C)C | inactive | – |
